In PubChem BioAssay (NCATS):
Records with an inconclusive call do not appear. Entries that show only a call come without a potency. The source made the active and inactive calls. Calls come from the whole dose curve; as a rule, active = well fitted inhibition curve with a large enough effect; inconclusive = small, poorly fitted or top-dose-only effect; inactive = flat fitted curve, though single readings scatter.

molecular target: Lysine-specific demethylase 5B (Homo sapiens) (UniProt Q9UGL1); assay: Optimization screen for KDM5B Histone Demethylases FDH coupled qHTS against the LOPAC library (AID 1347166); settings: KDM5B demethylation, FDH-coupled NADH fluorescence (FDH is formaldehyde dehydrogenase); series mostly up to 57.5 µM
How it was run: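 KDM5BDeltaAP (200nM final) preincubated 10 min with compound, then 12.5uM H3K4Me3, 25uM a-ketoglutarate, ascorbate, Fe(II), NAD+ and FDH added; 50mM HEPES pH 7.5, 0.01% Tween-20. NADH fluorescence (340/450 nm) change over 30 min, room temperature.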

Lysine-specific demethylase 5B (Homo sapiens), sequence (Q9UGL1 whole entry, looked up): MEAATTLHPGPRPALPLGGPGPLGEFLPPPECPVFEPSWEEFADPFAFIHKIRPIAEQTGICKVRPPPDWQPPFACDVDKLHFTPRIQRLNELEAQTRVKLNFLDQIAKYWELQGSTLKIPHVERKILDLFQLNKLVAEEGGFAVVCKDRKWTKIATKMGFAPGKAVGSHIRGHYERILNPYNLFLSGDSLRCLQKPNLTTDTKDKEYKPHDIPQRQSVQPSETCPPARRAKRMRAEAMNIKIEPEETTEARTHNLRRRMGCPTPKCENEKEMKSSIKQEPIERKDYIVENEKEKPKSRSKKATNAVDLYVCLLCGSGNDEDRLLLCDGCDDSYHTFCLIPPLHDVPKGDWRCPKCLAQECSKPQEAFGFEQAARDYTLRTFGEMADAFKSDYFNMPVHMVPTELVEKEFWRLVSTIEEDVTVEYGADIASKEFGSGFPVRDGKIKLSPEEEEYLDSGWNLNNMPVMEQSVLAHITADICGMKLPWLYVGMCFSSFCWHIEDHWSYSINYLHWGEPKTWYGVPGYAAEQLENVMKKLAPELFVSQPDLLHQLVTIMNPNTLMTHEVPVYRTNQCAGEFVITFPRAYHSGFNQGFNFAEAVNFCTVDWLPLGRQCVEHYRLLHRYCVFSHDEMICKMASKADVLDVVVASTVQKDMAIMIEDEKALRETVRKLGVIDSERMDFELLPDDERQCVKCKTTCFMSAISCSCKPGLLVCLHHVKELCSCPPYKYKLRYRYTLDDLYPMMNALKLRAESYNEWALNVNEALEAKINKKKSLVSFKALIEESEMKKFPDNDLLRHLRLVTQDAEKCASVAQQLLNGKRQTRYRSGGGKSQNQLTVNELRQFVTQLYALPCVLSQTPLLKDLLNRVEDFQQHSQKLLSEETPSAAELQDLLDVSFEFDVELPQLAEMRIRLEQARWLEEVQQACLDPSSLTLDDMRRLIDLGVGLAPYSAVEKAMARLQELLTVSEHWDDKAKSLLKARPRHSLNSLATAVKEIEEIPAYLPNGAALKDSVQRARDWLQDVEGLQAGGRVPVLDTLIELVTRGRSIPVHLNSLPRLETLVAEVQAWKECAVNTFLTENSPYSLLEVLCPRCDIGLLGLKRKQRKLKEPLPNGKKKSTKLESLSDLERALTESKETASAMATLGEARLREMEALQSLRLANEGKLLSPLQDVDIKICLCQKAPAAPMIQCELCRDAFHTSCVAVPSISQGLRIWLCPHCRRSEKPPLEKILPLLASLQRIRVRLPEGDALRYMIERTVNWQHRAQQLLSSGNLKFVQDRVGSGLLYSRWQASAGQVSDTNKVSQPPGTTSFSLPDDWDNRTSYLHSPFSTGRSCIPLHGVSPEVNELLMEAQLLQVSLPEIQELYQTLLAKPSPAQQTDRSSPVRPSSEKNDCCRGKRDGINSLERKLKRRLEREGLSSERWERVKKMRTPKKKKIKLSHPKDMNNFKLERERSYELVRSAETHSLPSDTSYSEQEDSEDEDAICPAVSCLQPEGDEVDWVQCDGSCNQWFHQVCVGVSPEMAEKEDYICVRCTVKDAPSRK

Structure (SMILES)	Potency
N#CCCN	inactive
CC(C)(O)[C@@H]1C2OC(=O)[C@@H]1[C@]1(O)C[C@H]3O[C@]34C(=O)O[C@H]2[C@]14C (tested in a mixture with another compound)	inactive
NC(=O)c1ccc(OCC(O)CN2CC=C(c3ccc(F)cc3)CC2)cc1 (stereo not given)	inactive
O=C1CC[C@@]2(O)C3Cc4ccc(O)c5c4C2(CCN3CC2CC2)[C@H]1O5 (stereo not given in full)	inactive
C[C@H](N)CN1CCc2ccc(Br)cc21	inactive
C[C@H](Cc1ccc2c(c1)OC(C(=O)O)(C(=O)O)O2)NC[C@H](O)c1cccc(Cl)c1	inactive
CCCN(CCC)C1Cc2cc(OC)c(OC)cc2C1	inactive
OCc1cnc[nH]1	inactive
CCN(CCCl)Cc1ccccc1Br	inactive
COC(=O)N1CCN(C(=O)Cc2ccc(Cl)c(Cl)c2)C(CN2CCCC2)C1 (stereo not given)	inactive
CC(C)(C)c1o[nH]c(=O)c1CC(N)C(=O)O (stereo not given)	inactive
C[N+]1(C)CCc2cc3c(cc2[C@H]1[C@@H]1OC(=O)c2c1ccc1c2OCO1)OCO3	inactive
C[N+](C)(C)CC#CCN1CCCC1=O	inactive
CCS(=O)(=O)Nc1cccc(C(=C2CCCCC2)c2cnc[nH]2)c1	inactive
O=C1C=CC(=O)C=C1	inactive
C=CCN(C1=NCCN1)c1c(Cl)cccc1Cl	inactive
C[Se]C[C@H](N)C(=O)O	inactive
N=C(N)c1ccc(CS(=O)(=O)F)cc1	inactive
NC(=O)COc1c(F)cc(SCCNS(=O)(=O)c2ccccc2)cc1F	inactive
C[C@H](N)Cc1cccc(C(F)(F)F)c1	inactive
